Inhibition data for 40 molecules are collected here from ChEMBL document CHEMBL3433997, “St. Jude Leishmania screening dataset” (2016).

Sequence of Solute carrier family 2, facilitated glucose transporter member 1 (Homo sapiens) (P11166 whole entry): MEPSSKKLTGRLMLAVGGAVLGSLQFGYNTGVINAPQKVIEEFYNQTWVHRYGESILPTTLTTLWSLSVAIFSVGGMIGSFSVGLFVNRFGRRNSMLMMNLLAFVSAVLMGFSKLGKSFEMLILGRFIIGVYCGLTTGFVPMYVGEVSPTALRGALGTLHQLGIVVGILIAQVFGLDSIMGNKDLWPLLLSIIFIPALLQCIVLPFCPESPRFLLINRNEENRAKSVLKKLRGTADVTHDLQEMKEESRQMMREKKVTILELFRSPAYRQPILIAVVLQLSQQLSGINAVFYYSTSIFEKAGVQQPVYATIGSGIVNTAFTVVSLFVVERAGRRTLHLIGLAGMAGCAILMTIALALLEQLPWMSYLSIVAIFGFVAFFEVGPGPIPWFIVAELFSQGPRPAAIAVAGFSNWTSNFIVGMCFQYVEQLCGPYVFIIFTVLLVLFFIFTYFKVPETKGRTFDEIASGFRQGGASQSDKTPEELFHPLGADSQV

One assay addresses Solute carrier family 2, facilitated glucose transporter member 1 (Homo sapiens) (UniProt P11166). Nature of the assay: ST_JUDE_LEISH: Cytotoxicity at 2uM final concentration against transgenic Leishmania Mexicana promastigotes LmGLUT1 that are glucose transport deficient and complemented with the human glucose transporter GLUT1. Activity is measured by DNA content using SYBR green in vitro. It counts as functional.
Regarding `CN(CCCNCc1cccc2ccccc12)CCCNCc1cccc2ccccc12`, the inhibition is 1.31%.
Turning to `CN(CCCc1c[nH]c2ccccc12)CCC1CCC(NC(=O)/C=C/c2ccc(Cl)c(Cl)c2)CC1` (stereo not given), the inhibition was 3.61%.
With `Fc1ccc(COc2ccc(Nc3ncnc4ccc(I)cc34)cc2Cl)cc1`, the inhibition turned out to be 20.3%.
Still for that read-out and setting: next, `COc1ccc2ccccc2c1CNCCCCCCNCc1c(OC)ccc2ccccc12`: 1.14%; `CON(CCCN(C)C)C(=N)N`: 0.55%; `COc1ccc(OC)c(NC(=O)c2c(-c3c(F)cccc3Cl)noc2C)c1`: 5.12%.
Take `c1ccc(CN2CCC(NCc3ccc(-c4cccc(CNC5CCCC5)c4)cc3)CC2)cc1`: the inhibition was 15.8%.
Same read-out and setting: as for `Cc1nc(C)c(CC(=O)Nc2ccc(-c3cccc(-c4nc5cccc(C)c5[nH]4)c3)cc2)s1`, the figure is 2.82%; as for `Cc1cccc2nc(-c3cccc(-c4ccc(NC(=O)c5ccncc5)cc4)c3)[nH]c12`, 2.81%; as for `Cc1ccc(N2C(N)=NC(N)=NC2(C)C)cc1Cl`, 11.4%.
With `CCCC/C=C(\Cl)c1ccc(O)c2c1C[C@H]1C[C@H]3[C@H](N(C)C)C(O)=C(C(N)=O)C(=O)[C@@]3(O)C(O)=C1C2=O`, the inhibition was -0.21%.
For the molecule `O=C(O)CCSSc1cccc[n+]1[O-]`, the inhibition is 29.9%.
Turning to `COc1cc2c(cc1OC)C(C(=O)Nc1ccc(C(F)(F)F)cc1)C(c1cccs1)N(C)C2=O` (stereo not given), the inhibition came out at 2.92%.
For the molecule `CCOC(=O)c1cc(C(=O)NCCCCN2CCC(c3ccc4c(c3OC)CCCC4)CC2)ccc1-c1ccc(C(F)(F)F)cc1`, the inhibition is -2.37%.
Take `CCCCCc1ccc(NC(=O)Nc2ccc(Cn3ncc(N4CCCNCC4)c(Cl)c3=O)cc2)cc1`: the inhibition was -1.1%.
Turning to `Cc1cccc2nc(-c3cccc(-c4cccc(NC(=O)c5c[nH]cn5)c4)c3)[nH]c12`, the inhibition worked out at 1.5%.
As for `NC(=O)c1cc2nc(Nc3ccc(F)cc3)nc(NC3CCC3)c2[nH]1`, the inhibition turned out to be 1.42%.
For the molecule `O[C@H]1[C@H](OCc2ccc(-c3ccccc3)cc2)CC[C@@H]1N1CCCCC1`, the inhibition stood at 0.73%.
The same measure, in the same setting: as for `COc1ccc(-c2nnc(Sc3ccc(C#N)c([N+](=O)[O-])c3)n2CCC(C)C)cc1`, the figure is 5.19%.
With `CN(CCON1C(=N)N=C(N)NC1(C)C)c1ccccc1`, the inhibition was -0.49%.
Regarding `O=C(NCCCCCN1CCC(c2c[nH]c3ccccc23)CC1)Nc1ccc(Br)cc1`, the inhibition was -0.87%.
Regarding `COCCNCc1ccc(-c2ccc3c(Nc4ccc(F)cc4Cl)ccnc3c2)o1`, the inhibition amounted to 4.1%.
Still for that read-out and setting: next, `COc1ccc(-c2cc(C(=O)N[C@@H](CC3CCCCC3)C(=O)NCCN3CCCCC3)ccc2O)cc1`: -0.43%; `Cc1[nH]c(C)c(-c2ccc(OCCCc3ccccn3)cc2)c(=O)c1Br`: 8.98%.
Turning to `COc1cccc2c(NN=Cc3ccccc3F)ccnc12`, the inhibition worked out at 7.43%.
Consider `CN(C)S(=O)(=O)c1ccc(N2C(=O)C3C(C2=O)C2(c4ccccc4)C(=O)C3(c3ccccc3)C(c3ccccc3)=C2c2ccccc2)cc1` (stereo not given), for which the inhibition is -0.75%.
For `CN1CCN(CC(=O)Nc2cccc(-c3cccc(-c4nc5ccccc5[nH]4)c3)c2)CC1`, the inhibition is -0.57%.
Consider `COc1cccc(CN2CCCN(Cc3cccc(NC(=O)c4cc5ccccc5s4)c3)CC2)c1`, for which the inhibition was 3.41%.
The same measure, in the same setting: as for `CC12CN3CC(C)(CN(C1)C3c1cc(Br)ccc1O)C2O` (stereo not given), the figure is -3.78%; as for `CCN(CC)CCN(Cc1ccc(-c2ccc(C(F)(F)F)cc2)cc1)C(=O)Cn1cc(Cc2cnn(C)c2)c(=O)nc1/C=C/c1ccc(F)cc1`, 1.22%.
The same measure, in the same setting: next, `Cc1cc(NCCc2ccccc2)nc(NC(=N)Nc2cccc(Cl)c2)n1`: -0.54%; `COc1ccc(OCC(=O)Nc2nc(-c3ccc(OC)cc3)c(C)s2)cc1`: 1.08%.
For the molecule `CCCCCCSc1nnc(COc2cccc3ccccc23)n1-c1ccc(OC)cc1`, the inhibition is 11%.
Take `O=C(CSc1cccc[n+]1[O-])c1ccc(Cc2ncc(C(F)(F)F)cc2Cl)s1`: the inhibition was determined as 9.45%.
For `Nc1nc2ccc(S(=O)(=O)Nc3ccc(C(=O)N[C@@H](CCC(=O)O)C(=O)O)c(F)c3)cc2c(=O)[nH]1`, the inhibition came out at 0.57%.
Consider `CCn1ccc2c3c(N)nc(N)nc3ccc21`, for which the inhibition is 1.21%.
Take `Cc1cc(NCCCCCCN)nc(Nc2ccc(Cl)cc2)n1`: the inhibition turned out to be 5.87%.
In the case of `O=C(Nc1ccc(I)cc1)N1CCc2sccc2C1CN1CCCCC1` (stereo not given), the inhibition came out at 12.2%.
As for `CCc1ccc(CN2CCC(C(=O)Nc3ccc(-c4nc5ccccc5[nH]4)cc3)CC2)o1`, the inhibition stood at 31.6%.
As for `O=S(=O)(c1ccccc1Cl)N1CCCCC(c2ccc(C(F)(F)F)cc2)=N1`, the inhibition stood at 1.24%.

The next assay has as its target Hexose transporter 1 (Plasmodium falciparum) (UniProt O97467). In words: ST_JUDE_LEISH: Cytotoxicity at 2uM final concentration against transgenic Leishmania Mexicana promastigotes LmPfHT that are glucose transport deficient and complemented with the Plasmodium falciparum hexose transporter. Activity is measured by DNA content using SYBR green in vitro. It counts as functional.
For `CN(CCCNCc1cccc2ccccc12)CCCNCc1cccc2ccccc12`, the inhibition came out at 0.53%.
For the molecule `CN(CCCc1c[nH]c2ccccc12)CCC1CCC(NC(=O)/C=C/c2ccc(Cl)c(Cl)c2)CC1` (stereo not given), the inhibition worked out at 2.63%.
In the case of `Fc1ccc(COc2ccc(Nc3ncnc4ccc(I)cc34)cc2Cl)cc1`, the inhibition was 5.02%.
On to `COc1ccc2ccccc2c1CNCCCCCCNCc1c(OC)ccc2ccccc12`, for which the inhibition is -0.97%.
Turning to `CON(CCCN(C)C)C(=N)N`, the inhibition was determined as 2.02%.
On the same count and under the same terms, next, `COc1ccc(OC)c(NC(=O)c2c(-c3c(F)cccc3Cl)noc2C)c1`: 3.64%; `c1ccc(CN2CCC(NCc3ccc(-c4cccc(CNC5CCCC5)c4)cc3)CC2)cc1`: 8.03%; `Cc1nc(C)c(CC(=O)Nc2ccc(-c3cccc(-c4nc5cccc(C)c5[nH]4)c3)cc2)s1`: 2.89%.
In the case of `Cc1cccc2nc(-c3cccc(-c4ccc(NC(=O)c5ccncc5)cc4)c3)[nH]c12`, the inhibition was found to be 2.24%.
Regarding `Cc1ccc(N2C(N)=NC(N)=NC2(C)C)cc1Cl`, the inhibition stood at 8.8%.
On the same count and under the same terms, as for `CCCC/C=C(\Cl)c1ccc(O)c2c1C[C@H]1C[C@H]3[C@H](N(C)C)C(O)=C(C(N)=O)C(=O)[C@@]3(O)C(O)=C1C2=O`, the figure is -1.57%; as for `O=C(O)CCSSc1cccc[n+]1[O-]`, 48.3%; as for `COc1cc2c(cc1OC)C(C(=O)Nc1ccc(C(F)(F)F)cc1)C(c1cccs1)N(C)C2=O` (stereo not given), 3.56%.
On the same count and under the same terms, next, `CCOC(=O)c1cc(C(=O)NCCCCN2CCC(c3ccc4c(c3OC)CCCC4)CC2)ccc1-c1ccc(C(F)(F)F)cc1`: 4.37%; `CCCCCc1ccc(NC(=O)Nc2ccc(Cn3ncc(N4CCCNCC4)c(Cl)c3=O)cc2)cc1`: -1.27%; `Cc1cccc2nc(-c3cccc(-c4cccc(NC(=O)c5c[nH]cn5)c4)c3)[nH]c12`: 0.24%.
The same measure, in the same setting: as for `NC(=O)c1cc2nc(Nc3ccc(F)cc3)nc(NC3CCC3)c2[nH]1`, the figure is 1.11%; as for `O[C@H]1[C@H](OCc2ccc(-c3ccccc3)cc2)CC[C@@H]1N1CCCCC1`, 1.54%; as for `COc1ccc(-c2nnc(Sc3ccc(C#N)c([N+](=O)[O-])c3)n2CCC(C)C)cc1`, 5.04%.
With `CN(CCON1C(=N)N=C(N)NC1(C)C)c1ccccc1`, the inhibition came to 0.33%.
Regarding `O=C(NCCCCCN1CCC(c2c[nH]c3ccccc23)CC1)Nc1ccc(Br)cc1`, the inhibition was -1.37%.
For the molecule `COCCNCc1ccc(-c2ccc3c(Nc4ccc(F)cc4Cl)ccnc3c2)o1`, the inhibition came to 4.05%.
For the molecule `COc1ccc(-c2cc(C(=O)N[C@@H](CC3CCCCC3)C(=O)NCCN3CCCCC3)ccc2O)cc1`, the inhibition was -0.56%.
Consider `Cc1[nH]c(C)c(-c2ccc(OCCCc3ccccn3)cc2)c(=O)c1Br`, for which the inhibition turned out to be 6.12%.
Turning to `COc1cccc2c(NN=Cc3ccccc3F)ccnc12`, the inhibition was 7.62%.
Regarding `CN(C)S(=O)(=O)c1ccc(N2C(=O)C3C(C2=O)C2(c4ccccc4)C(=O)C3(c3ccccc3)C(c3ccccc3)=C2c2ccccc2)cc1` (stereo not given), the inhibition is -2.18%.
As to `CN1CCN(CC(=O)Nc2cccc(-c3cccc(-c4nc5ccccc5[nH]4)c3)c2)CC1`, the inhibition is -0.37%.
As for `COc1cccc(CN2CCCN(Cc3cccc(NC(=O)c4cc5ccccc5s4)c3)CC2)c1`, the inhibition turned out to be 4.66%.
Same read-out and setting: next, `CC12CN3CC(C)(CN(C1)C3c1cc(Br)ccc1O)C2O` (stereo not given): -1.64%.
The same measure, in the same setting: as for `CCN(CC)CCN(Cc1ccc(-c2ccc(C(F)(F)F)cc2)cc1)C(=O)Cn1cc(Cc2cnn(C)c2)c(=O)nc1/C=C/c1ccc(F)cc1`, the figure is 1.54%.
Turning to `Cc1cc(NCCc2ccccc2)nc(NC(=N)Nc2cccc(Cl)c2)n1`, the inhibition is 1.42%.
In the case of `COc1ccc(OCC(=O)Nc2nc(-c3ccc(OC)cc3)c(C)s2)cc1`, the inhibition amounted to 0.94%.
Take `CCCCCCSc1nnc(COc2cccc3ccccc23)n1-c1ccc(OC)cc1`: the inhibition amounted to 12.1%.
For `O=C(CSc1cccc[n+]1[O-])c1ccc(Cc2ncc(C(F)(F)F)cc2Cl)s1`, the inhibition stood at 9.48%.
Consider `Nc1nc2ccc(S(=O)(=O)Nc3ccc(C(=O)N[C@@H](CCC(=O)O)C(=O)O)c(F)c3)cc2c(=O)[nH]1`, for which the inhibition stood at 1.22%.
With `CCn1ccc2c3c(N)nc(N)nc3ccc21`, the inhibition amounted to 2.13%.
In the case of `Cc1cc(NCCCCCCN)nc(Nc2ccc(Cl)cc2)n1`, the inhibition worked out at 5.27%.
Regarding `O=C(Nc1ccc(I)cc1)N1CCc2sccc2C1CN1CCCCC1` (stereo not given), the inhibition came out at 9.79%.
Turning to `CCc1ccc(CN2CCC(C(=O)Nc3ccc(-c4nc5ccccc5[nH]4)cc3)CC2)o1`, the inhibition was 39.6%.
For `O=S(=O)(c1ccccc1Cl)N1CCCCC(c2ccc(C(F)(F)F)cc2)=N1`, the inhibition worked out at 2.48%.
